Values joined by “and” are separate entries in the source; they are usually repeats but may differ in a detail not shown here. Equal entries are not always repeated. About 83,000 compounds went through this panel and 20% of them were active in at least one assay; those are over-represented in the sample as a whole.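 For each line, cells grew in 96-well plates with the test compound present at a single concentration for 48 hours.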 Active and inactive are the calls of the source. How the source made its calls: active means growth percent below 10; inactive means the rest.
Columns and labels:
Assay in all cases: NCI-60 one-dose screen, 48 h (100 = growth as untreated, 0 = no growth, -100 = all killed)
[1] = tested on: UO-31 renal; settings: 10 µM unless noted
[2] = tested on: TK-10 renal
[3] = tested on: ACHN renal; settings: 10 µM unless noted
[4] = tested on: CAKI-1 renal; settings: 10 µM unless noted
[5] = tested on: HL-60(TB) leukemia; settings: 10 µM unless noted
[6] = tested on: MOLT-4 leukemia; settings: 10 µM unless noted
[7] = tested on: RPMI-8226 leukemia; settings: 10 µM unless noted
[8] = tested on: OVCAR-8 ovarian; settings: 10 µM
[9] = tested on: OVCAR-5 ovarian; settings: 10 µM unless noted
[10] = tested on: OVCAR-4 ovarian; settings: 10 µM unless noted
[11] = tested on: SK-OV-3 ovarian; settings: 10 µM unless noted
[12] = tested on: IGROV1 ovarian; settings: 10 µM unless noted
[13] = tested on: OVCAR-3 ovarian; settings: 10 µM unless noted
[14] = tested on: NCI/ADR-RES ovarian; settings: 10 µM unless noted
[15] = tested on: T-47D breast; settings: 10 µM unless noted
[16] = tested on: BT-549 breast; settings: 10 µM unless noted
[17] = tested on: MDA-MB-435 melanoma; settings: 10 µM unless noted
[18] = tested on: A498 renal; settings: 10 µM unless noted
[19] = tested on: SR leukemia; settings: 10 µM unless noted
[20] = tested on: HS 578T breast; settings: 10 µM unless noted

Measured: growth

Cc1cc(N=Nc2ccccc2C)ccc1N
active: [5] 8.96%
inactive: [1] 19.3% | [2]; 10 µM 124% | [3] 85.3% | [4] 54.7% | [6] 29.3% | [7] 17.5% | [8] 82.1% | [9] 84.7% | [10] 69.2% | [11] 99.1% | [12] 77.1% | [13] 73.2% | [14] 79.4% | [15] 59% | [16] 69.7% | [17] 82.9%

COc1cccc2c1cc([N+](=O)[O-])c1c(C(=O)O)cc3c(c12)OCO3
9.19% (active) and 88% (inactive): [4]
active: [2]; 100 µM -10.4% and -42.6%
inactive: [1] 76.5% and 87.8% | [2]; 10 µM 30.8% and 99.6% | [3] 39.1% and 96.1% | [18] 87.2% and 107% | [5] 41.6% and 79.4% | [6] 35.7% and 95.9% | [19] 28.1% and 76.3% | [7] 89.1% and 82.3% | [8] 55.2% | [9] 106% and 85.3% | [10] 82.8% and 141% | [11] 86% and 95.1% | [12] 58.6% and 59.2% | [13] 76.5% and 103% | [20] 107% and 110% | [14] 70.7% and 104% | [15] 91.3% and 84.2% | [16] 91.7% and 102% | [17] 93.1% and 100%

CC[C@@]1(O)C[C@H](OC2CC(N(C)C)C(OC3CC(O)C(OC4CCC(=O)C(C)O4)C(C)O3)C(C)O2)c2c(cc3c(c2O)C(=O)c2c(O)ccc(O)c2C3=O)[C@H]1C(=O)OC (stereo not given in full)
inactive: [11] 33.1% | [14] 11% | [15] 18%
active: [1] -57.2% | [2]; 10 µM 6.04% | [3] -86.9% | [4] -53.5% | [18] -78.6% | [5] -9.74% | [6] 7.32% | [19] 1.06% | [7] -33.9% | [9] 1.64% | [10] -36.5% | [12] -49.2% | [13] 0.51% | [20] 9.34% | [16] -4.5% | [17] -2.5%

CCCCCCCCCCCC1CCCC(C)N1 (stereo not given)
active: [5] -45.8% | [19] -28% | [7] -34.7% | [12] -40.3%
inactive: [1] 29% | [3] 77.8% | [4] 86.6% | [18] 95.8% | [6] 14.1% | [8] 67.3% | [9] 88.8% | [10] 85.5% | [11] 121% | [13] 90.9% | [20] 64.5% | [14] 82.7% | [15] 102% | [17] 71.8%

Source: PubChem BioAssay (NCI)
